Test results: PubChem BioAssay (EPA / NIEHS)
Activity calls are given as the source filed them. The calls were made as follows, unless noted: active = hit-call score of the fitted dose curve at least 0.9, where 1 is the maximum; inactive = score below 0.9.

Assays:
[1] = CEETOX_H295R_OHPREG: CeeTox H295R High-throughput Steroidogenesis Assay for OH-Pregnenolone (OHPREG) (AID 2283434); settings: actives raise or lower the signal
In short: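 Hormone levels in spent medium were measured by tandem mass spectrometry following liquid-liquid extraction. Cells (H295R) had been forskolin-stimulated (10 uM, 48 h) before a 48 h chemical exposure at 0.1% DMSO, with activity fitted in both directions against DMSO.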

[2] = CEETOX_H295R_OHPROG: CeeTox H295R High-throughput Steroidogenesis Assay for OH-Progesterone (OHPROG) (AID 2283435); settings: actives raise or lower the signal
In short: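 H295R human adrenal cells were prestimulated 48 h with 10 uM forskolin, then exposed 48 h to test chemical (0.1% DMSO final). 17alpha-hydroxyprogesterone in medium was measured by HPLC-MS/MS after MTBE extraction; bidirectional fitting vs DMSO.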

[3] = CEETOX_H295R_PROG: CeeTox H295R High-throughput Steroidogenesis Assay for Progesterone (PROG) (AID 2283442); settings: actives raise or lower the signal;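 as to AC50: human H295R adrenal cells primed with 10 µM forskolin before dosing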
In short: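 H295R adrenal cells prestimulated 48 h with 10 uM forskolin, then exposed 48 h to test chemical in 0.1% DMSO. Progesterone in medium quantified by HPLC-MS/MS after MTBE extraction; viability checked by MTT in same wells.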

[4] = read-out: Cyclin D2 (CCND2), CCND2 (gene 894); experiment: LTEA_HepaRG_CCND2: Life Technologies and Expression Analysis (LTEA) Assay for Cyclin D2 (CCND2) using HepaRG (AID 2283449); settings: mRNA level, 48 h; actives raise or lower the signal
In short: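 Read-out is CCND2 mRNA level measured by qRT-PCR in human HepaRG liver cells and normalised to three housekeeping genes. Chemicals were applied for 48 h at up to 100 uM, with gain or loss fitted relative to 0.5% DMSO.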

[5] = read-out: Cyclin Dependent Kinase Inhibitor 1A (CDKN1A), CDKN1A (gene 1026); experiment: LTEA_HepaRG_CDKN1A: Life Technologies and Expression Analysis (LTEA) Assay for Cyclin Dependent Kinase Inhibitor 1A (CDKN1A) using HepaRG (AID 2283450); settings: mRNA level, 48 h; actives raise or lower the signal
In short: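 Differentiated HepaRG cells in serum-free induction medium, exposed 48 h in duplicate to eight half-log concentrations up to 100 uM in 0.5% DMSO. mRNA measured by TaqMan qRT-PCR, normalized to ACTB, GAPDH, POLR2A; bidirectional fit versus DMSO.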

[6] = read-out: Cyclin D1 (CCND1), CCND1 (gene 595); experiment: LTEA_HepaRG_CCND1: Life Technologies and Expression Analysis (LTEA) Assay for Cyclin D1 (CCND1) using HepaRG (AID 2283451); settings: mRNA level, 48 h; actives raise or lower the signal;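 as to AC50: TaqMan qRT-PCR transcript level normalised to ACTB GAPDH and POLR2A housekeeping genes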
In short: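 Differentiated HepaRG cells exposed 48 h in serum-free induction medium to eight half-log concentrations from 100 uM top, 0.5% DMSO, duplicates. CCND1 mRNA measured by Fluidigm TaqMan qRT-PCR, normalised to ACTB, GAPDH, POLR2A; bidirectional fit.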

[7] = read-out: catalase (CAT), CAT (gene 847); experiment: LTEA_HepaRG_CAT: Life Technologies and Expression Analysis (LTEA) Assay for catalase (CAT) using HepaRG (AID 2283452); settings: mRNA level, 48 h; actives raise or lower the signal;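 as to AC50: TaqMan qRT-PCR signal normalized to ACTB GAPDH and POLR2A housekeeping genes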
In short: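 Expression of CAT was quantified by TaqMan qRT-PCR with ACTB/GAPDH/POLR2A normalization after 48 h chemical exposure of HepaRG. Eight-point half-log series, top 100 uM, in 0.5% DMSO; gain or loss fitted against vehicle.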

[8] = read-out: flavin-containing dimethylaniline monooxygenases 3 (FMO3), FMO3 (gene 2328); experiment: LTEA_HepaRG_FMO3: Life Technologies and Expression Analysis (LTEA) Assay for flavin-containing dimethylaniline monooxygenases 3 (FMO3) using HepaRG (AID 2283453); settings: mRNA level, 48 h; actives raise or lower the signal;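 as to AC50: FMO3 transcript by TaqMan qRT-PCR normalized to ACTB GAPDH and POLR2A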
In short: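 HepaRG, 48 h exposure, 8-pt half-log series from 100 uM, 0.5% DMSO vehicle, duplicates; FMO3 transcript by Fluidigm TaqMan qRT-PCR, housekeeping-normalized; gain/loss fit vs DMSO.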

[9] = read-out: Cytochrome P450 (CYP1A1), CYP1A1 (gene 1543); experiment: LTEA_HepaRG_CYP1A1: Life Technologies and Expression Analysis (LTEA) Assay for Cytochrome P450 (CYP1A1) using HepaRG (AID 2283454); settings: mRNA level, 48 h; actives raise or lower the signal
In short: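 Differentiated human HepaRG cells, after 48 h plating, exposed in duplicate for 48 h in serum-free induction medium to 8 half-log concentrations up to 100 uM in 0.5% DMSO. CYP1A1 mRNA by qRT-PCR, normalized to ACTB/GAPDH/POLR2A; bidirectional fit versus DMSO.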

[10] = read-out: CFLAR gene, CFLAR (gene 8837); experiment: LTEA_HepaRG_CFLAR: Life Technologies and Expression Analysis (LTEA) Assay for CFLAR gene using HepaRG (AID 2283455); settings: mRNA level, 48 h; actives raise or lower the signal
In short: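 HepaRG, 48 h exposure, 8-pt conc-response (100 uM top, half-log), 0.5% DMSO vehicle, duplicates. CFLAR expression by qRT-PCR; ACTB/GAPDH/POLR2A normalization; gain or loss fit vs DMSO baseline.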

[11] = read-out: Forkhead box O1 (FOXO1), FOXO1 (gene 2308); experiment: LTEA_HepaRG_FOXO1: Life Technologies and Expression Analysis (LTEA) Assay for Forkhead box O1 (FOXO1) using HepaRG (AID 2283456); settings: mRNA level, 48 h; actives raise or lower the signal
In short: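 Readout is FOXO1 transcript level by multiplexed qRT-PCR against three housekeeping genes, curve-fitted in both directions relative to 0.5% DMSO vehicle. Human HepaRG cultures received chemicals for 48 h, up to 100 uM in half-log steps.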

[12] = read-out: growth arrest and DNA damage 45 (GADD45A), GADD45A (gene 1647); experiment: LTEA_HepaRG_GADD45A: Life Technologies and Expression Analysis (LTEA) Assay for growth arrest and DNA damage 45 (GADD45A) using HepaRG (AID 2283458); settings: mRNA level, 48 h; actives raise or lower the signal
In short: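 Differentiated HepaRG cells were exposed in duplicate for 48 h in serum-free induction medium to 8-point half-log concentrations up to 100 uM in 0.5% DMSO. GADD45A mRNA was measured by TaqMan qRT-PCR, normalized to ACTB, GAPDH and POLR2A, with bidirectional fitting versus DMSO.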

[13] = CEETOX_H295R_11DCORT: CeeTox H295R High-throughput Steroidogenesis Assay for 11-Deoxycortisol (11DCORT) (AID 2283432); settings: actives raise or lower the signal;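 as to AC50: 11-deoxycortisol secreted into the medium measured by LC-MS/MS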
In short: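 H295R cells prestimulated 48 h with 10 uM forskolin, then exposed 48 h to chemical in 0.1% DMSO. 11-Deoxycortisol in medium quantified by HPLC-MS/MS after MTBE extraction; bidirectional fit versus DMSO. MTT viability read in same wells.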

[14] = CEETOX_H295R_CORTISOL: CeeTox H295R High-throughput Steroidogenesis Assay for Cortisol (AID 2283438); settings: actives raise or lower the signal;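 also: cortisol secreted into medium quantified by LC-MS/MS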
In short: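 H295R human adrenal cells were prestimulated 48 h with 10 uM forskolin, then exposed 48 h to test chemical (0.1% DMSO final). Medium cortisol was quantified by HPLC-MS/MS after MTBE extraction; bidirectional fitting relative to DMSO baseline.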

[15] = CEETOX_H295R_DOC: CeeTox H295R High-throughput Steroidogenesis Assay for DOC (AID 2283439); settings: actives raise or lower the signal
In short: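 H295R adrenal cells prestimulated 48 h with 10 uM forskolin, then exposed 48 h to test chemical (0.1% DMSO final). Medium 11-deoxycorticosterone extracted with MTBE, quantified by HPLC-MS/MS; bidirectional fit versus DMSO baseline; MTT viability in same wells.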

[16] = CEETOX_H295R_ESTRADIOL: CeeTox H295R High-throughput Steroidogenesis Assay for Estradiol (AID 2283440); settings: actives raise or lower the signal;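 also: estradiol secreted into medium quantified by LC-MS/MS after dansyl derivatisation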
In short: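 H295R cells pre-stimulated 48 h with 10 uM forskolin, then exposed 48 h to chemical in 0.1% DMSO. Medium estradiol quantified by MTBE extraction, dansyl derivatisation and HPLC-MS/MS; bidirectional fit versus DMSO; MTT viability required >/=70%.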

[17] = CEETOX_H295R_ESTRONE: CeeTox H295R High-throughput Steroidogenesis Assay for Estrone (AID 2283441); settings: actives raise or lower the signal;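 also: estrone secreted into medium measured by LC-MS/MS after dansyl derivatization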
In short: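 H295R cells; 48 h forskolin (10 uM) prestimulation; 48 h compound exposure, 0.1% DMSO final. Medium estrone: MTBE extraction, dansyl derivatization, HPLC-MS/MS. Bidirectional fit vs DMSO.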

[18] = molecular target: Peroxisome proliferator-activated receptor gamma (Homo sapiens) (UniProt P37231); experiment: OT_PPARg_PPARgSRC1_1440: Odyssey Thera (OT) 24-hour Protein-Complementation Assay for Peroxisome Proliferator-activated Receptor Gamma/ SRC-1 Co-activator (AID 2283388; active = hit-call score of the fitted dose curve at least 0.9, where 1 is the maximum)
In short: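 HEK293T transiently transfected with PPARg/SRC-1 split-Venus YFP fusions 48 h before dosing, then treated 24 h at 37C. Fixed cells imaged; nuclear/cytoplasmic 488 nm fluorescence ratio, gain of signal versus DMSO.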

Sequence of Peroxisome proliferator-activated receptor gamma (Homo sapiens) (P37231 whole entry, looked up, the tested form may be a part): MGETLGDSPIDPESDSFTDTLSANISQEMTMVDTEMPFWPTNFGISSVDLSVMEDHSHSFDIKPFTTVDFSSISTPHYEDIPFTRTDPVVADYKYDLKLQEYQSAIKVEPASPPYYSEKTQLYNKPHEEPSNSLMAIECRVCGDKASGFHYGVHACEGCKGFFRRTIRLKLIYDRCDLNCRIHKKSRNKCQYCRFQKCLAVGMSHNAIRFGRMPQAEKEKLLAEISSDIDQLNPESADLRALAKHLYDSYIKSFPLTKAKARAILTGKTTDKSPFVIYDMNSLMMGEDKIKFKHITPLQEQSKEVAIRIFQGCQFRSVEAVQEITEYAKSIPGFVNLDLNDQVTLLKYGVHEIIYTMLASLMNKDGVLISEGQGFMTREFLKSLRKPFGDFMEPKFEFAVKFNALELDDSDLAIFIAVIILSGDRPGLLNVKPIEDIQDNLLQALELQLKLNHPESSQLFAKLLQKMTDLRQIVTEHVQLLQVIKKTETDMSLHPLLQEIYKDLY

SMILES: C[C@]12CCC(=O)C[C@@H]1CC[C@@H]1[C@@H]2CC[C@]2(C)[C@@H](O)CC[C@@H]12
- AC50 [1]: 0.0791 µM (active)
- outcome [2]: inactive
- AC50 [3]: 1.08 µM (active)
- outcome [4]: inactive
- outcome [5]: inactive
- outcome [6]: inactive
- outcome [7]: inactive
- outcome [8]: inactive
- AC50 [9]: 35.7 µM (active)
- outcome [10]: inactive
- outcome [11]: inactive
- AC50 [12]: 0.00162 µM (active)

SMILES: CC(=O)[O][Hg][c]1ccccc1
- AC50 [5]: 0.174 µM (active)
- AC50 [6]: 3.75 µM (active)
- AC50 [7]: 13.3 µM (active)
- AC50 [8]: 16.9 µM (active)
- outcome [9]: inactive
- AC50 [10]: 16.8 µM (active)
- AC50 [11]: 12.9 µM (active)
- AC50 [12]: 16.3 µM (active)

SMILES: CCC(=O)C(CC(C)N(C)C)(c1ccccc1)c1ccccc1 (stereo unspecified)
- outcome [4]: inactive
- outcome [5]: inactive
- outcome [6]: inactive
- outcome [7]: inactive
- AC50 [8]: 46.7 µM (active)
- AC50 [9]: 55.3 µM (active)
- outcome [10]: inactive
- outcome [11]: inactive
- outcome [12]: inactive

SMILES: Fc1ccc(C2(Cn3cncn3)OC2c2ccccc2Cl)cc1 (stereo unspecified)
- AC50 [13]: 7.55 µM (active)
- AC50 [1]: 0.645 µM (active)
- AC50 [2]: 2.06 µM (active)
- AC50 [14]: 3.04 µM (active)
- AC50 [15]: 2.08 µM (active)
- AC50 [16]: 1.5 µM (active)
- AC50 [17]: 2.03 µM (active)
- outcome [3]: inactive

SMILES: O=C1C2(Cl)C3(Cl)C4(Cl)C(Cl)(Cl)C5(Cl)C3(Cl)C1(Cl)C5(Cl)C24Cl (stereo unspecified)
- outcome [18]: inactive
- AC50 [4]: 91.9 µM (active)
- AC50 [5]: 93 µM (active)
- AC50 [6]: 92.9 µM (active)
- AC50 [7]: 93.5 µM (active)
- AC50 [8]: 22.6 µM (active)
- outcome [9]: inactive
- outcome [10]: inactive
- AC50 [11]: 93.5 µM (active)
- outcome [12]: inactive

SMILES: O=C(O)C(F)(F)C(F)(F)C(F)(F)C(F)(F)C(F)(F)C(F)(F)C(F)(F)C(F)(F)C(F)(F)C(F)(F)F
- outcome [4]: inactive
- outcome [5]: inactive
- outcome [6]: inactive
- outcome [7]: inactive
- AC50 [8]: 69.1 µM (active)
- outcome [9]: inactive
- outcome [10]: inactive
- outcome [11]: inactive
- outcome [12]: inactive

SMILES: CN(C)N=O
- outcome [4]: inactive
- outcome [5]: inactive
- outcome [6]: inactive
- outcome [7]: inactive
- outcome [8]: inactive
- outcome [9]: inactive
- outcome [10]: inactive
- outcome [11]: inactive
- outcome [12]: inactive

SMILES: O=c1[nH]c(=O)[nH]c(=O)[nH]1
- outcome [4]: inactive
- outcome [5]: inactive
- outcome [6]: inactive
- outcome [7]: inactive
- outcome [8]: inactive
- outcome [9]: inactive
- outcome [10]: inactive
- outcome [11]: inactive
- outcome [12]: inactive

SMILES: CCCCCCCCC(=O)NCc1ccc(O)c(OC)c1
- outcome [13]: inactive
- outcome [1]: inactive
- outcome [2]: inactive
- outcome [14]: inactive
- outcome [15]: inactive
- outcome [16]: inactive
- outcome [17]: inactive
- outcome [3]: inactive

SMILES: Cn1sc(Cl)cc1=O
- outcome [18]: inactive
- outcome [4]: inactive
- outcome [5]: inactive
- outcome [6]: inactive
- outcome [7]: inactive
- outcome [8]: inactive
- outcome [9]: inactive
- outcome [10]: inactive
- outcome [11]: inactive
- outcome [12]: inactive

SMILES: CCOP(=S)(OCC)SCCS(=O)(=O)CC
- outcome [13]: inactive
- outcome [1]: inactive
- AC50 [2]: 14.9 µM (active)
- outcome [14]: inactive
- outcome [15]: inactive
- outcome [16]: inactive
- outcome [17]: inactive
- AC50 [3]: 19.2 µM (active)

SMILES: C=CC(=O)N(C)C
- outcome [13]: inactive
- outcome [1]: inactive
- outcome [2]: inactive
- outcome [14]: inactive
- outcome [15]: inactive
- outcome [16]: inactive
- outcome [17]: inactive
- outcome [3]: inactive

SMILES: NC(=O)O
- outcome [5]: inactive
- outcome [6]: inactive
- outcome [7]: inactive
- outcome [8]: inactive
- outcome [9]: inactive
- outcome [10]: inactive
- outcome [11]: inactive
- outcome [12]: inactive
